Source: PubChem BioAssay
Shiga inhibitor: inhibitors of Shiga toxin in Vero cells. Vero cells, Shiga toxin protein synthesis inhibition reporter. inhibition, % at 38.7 µM. 290,000 compounds, 9.2% hits; in the data active = inhibition mostly above about 28%, no sharp cut-off; inactive = mostly below about 43%; note: 0% is about no effect
Pf growth 48h: P. falciparum growth inhibition at 48 hours (one generation) | P. falciparum luciferase growth in erythrocytes, 48 h | Potency, µM (series often up to 28.7 µM), for inactives: at the top dose activity change, negative = inhibition, usual class: inhibitors | 310,000 compounds, 5.9% hits; note: potency is the fitted concentration of half-maximal effect; % is set by controls: 0 for no effect and ±100 for the full control effect
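Firefly luciferase activity from engineered P. falciparum reports growth; inhibitors lower the luminescent signal. Cultures contained 2% hematocrit erythrocytes at 0.1% final parasitemia.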
Pf growth 96h: P. falciparum growth inhibition at 96 hours; P. falciparum luciferase reporter growth, 96 h; Potency, µM (series often up to 28.7 µM), inactives show at the top dose activity change, negative = inhibition, usual class: inhibitors; 320,000 compounds, 6.9% hits; note: potency is the fitted concentration of half-maximal effect; % is set by controls: 0 for no effect and ±100 for the full control effect
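Luminescence readout: decreased luciferase signal marks inhibited growth of reporter-expressing P. falciparum in infected red cells (2% hematocrit, 0.05% parasitemia final), exposed to compound two generations (96 h, 37 C, 5% CO2).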
Cycloheximide cs: counter-screen hit for Shiga toxin inhibitors, cycloheximide. cell reporter, cycloheximide protein synthesis inhibition counterscreen. max response, %. 300,000 compounds, 12% hits; in the data active = max response mostly above about 13%, no sharp cut-off; inactive = mostly below about 14%; note: read at 38.3 µM for the half of the compounds with a filed dose; 0% is about no effect
HCMV antiviral: blocks human cytomegalovirus replication; HFF cells, HCMV-luciferase reporter, 72 h; hits give low values; activity change, negative = inhibition, % at 57.5 µM; 410,000 compounds, 4.5% hits; AID 1259415; in the data active = activity change below about -60%; inconclusive = no clear call, values can overlap the other calls; inactive = above about -39%; note: % is set by controls: 0 for no effect and ±100 for the full control effect
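Inhibition of viral replication was scored as loss of reporter luminescence in HFFs infected with HCMV-luciferase (MOI 1 PFU/cell) for 72 h; compounds tested at 2 doses, normalized to buffer and Salinomycin controls.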
HCV inh: inhibitors of hepatitis C virus infection | Huh7.5.1 HCVcc-Cre infection, luciferase reporter, 44 h | Potency, µM (top dose mostly 41.8 µM), inactives show top-dose activity change, negative = inhibition, actives largely listed as inhibitors | 340,000 compounds, 3.4% hits | AID 651820; note: potency is the fitted concentration of half-maximal effect; % is set by controls: 0 for no effect and ±100 for the full control effect
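Luciferase read-out (15 sec integration) after a 15 min room-temperature substrate step quantifies HCVcc-Cre infection. Cells, 1,000 per well, had compound added 4 h post-plating, then virus at ~0.5 moi, and were cultured 44 h.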
Starred values were filed as active, the others as inactive; ? = inconclusive; · = not tested or not shown; + = active, no number; [ ] = remark or other dose. An excerpt weighted towards active compounds, which were near 21% of everything screened. Unless noted, calls come from the whole dose curve; as a rule, active = well fitted inhibition curve with a large enough effect; inconclusive = small, poorly fitted or top-dose-only effect, or another doubt; inactive = no such curve, though single readings can be large or run the other way.

SMILES	Shiga inhibitor	Pf growth 48h	Pf growth 96h	Cycloheximide cs	HCMV antiviral	HCV inh
COc1cccc(NC(=O)Nc2ccc3c(c2)OCO3)c1	77*	84%	-3%	40*	129	-11%
CCCOc1ccccc1OCC(=O)N1CCN(S(=O)(=O)c2ccc(Cl)cc2)CC1	·	?	?	·	-5	1%
Cc1cc(F)c(Nc2ncnc3cc(OCc4ccccc4)ccc23)cc1O	17	·	·	4	·	·
COc1ccc(CN2CCC(C(=O)c3cccc(Cl)c3)CC2)cc1	·	?	2%	1	-8	-9%
CCOC(=O)c1c(NC(NC(C)=O)C(Cl)(Cl)Cl)sc2c1CCCC2 (stereo not drawn)	15	?	?	6	?	10µM*
COc1ccc(-n2cnc3cc(C(=O)N4CCOCC4)ccc32)cc1	45*	7%	7%	56*	19	15%
O=C(Nc1cccc(OCc2cc(=O)n3c4c(sc3n2)CCCC4)c1)c1ccc(F)cc1	·	·	·	·	1	·
N=C1C=CC(=C(c2ccc(N)cc2)c2ccc(N)cc2)C=C1	·	·	·	·	-100*	6.3µM*
O=C(/C=C/c1ccccc1Cl)NC(=S)Nc1ccccc1C(=O)NC1CCCCC1	27	59%	73%	0	37	7%
COc1ccc(-n2c(SC)nc3ccccc3c2=O)cc1	3	0%	?	2	-24	-27%
COc1ccccc1OCC(=O)NNC(=O)c1cnccn1	-3	?	124%	2	-28	8%
CC1(C(=O)O)CCCN(C(=O)c2ccc3c(c2)C(C)(C)CCC3(C)C)C1 (stereo not drawn)	·	·	·	·	74	·
CC(C)(C)c1ccc(OCCC(=O)Nc2cccc(S(=O)(=O)NC3=NCCCCC3)c2)cc1	·	12µM*	?	·	-60*	14µM*
CCOC(=O)c1ccccc1O	·	1%	-15%	·	·	·
O=c1cc(CSc2ccccc2)nc(-c2ccccc2)[nH]1	16	62%	32%	19	-105*	-3%
CC1(C)CC(=O)C=C(Nc2ccc(Cl)cc2)C1	-11	-8%[0.00184 µM]	?	-3	?	-19%
Cc1ccc(CNc2oc(-c3ccc(COc4ccc(Cl)cc4)o3)nc2C#N)cc1	·	·	·	·	-31	·
O=C(CSc1nnc(Nc2ccccc2)s1)NCCN1C(=O)CSC1=O	2	44%	?	2	21	46%
COCc1ccc(O)c2ncccc12	-8	·	?	26*	-94*	5.6µM*
Cc1cc(OCC(=O)Nc2ccncc2)c(C)cc1Br	-4	-13%	·	-1	26	1%
CCC[N+]12CCC(CC1)C(=C(c1ccccc1)c1ccccc1)C2	-10	1.3µM*	?	1	-9	4%
O=C(CCNS(=O)(=O)c1ccc(Br)cc1)N1CCN(c2ccccc2O)CC1	·	10µM*	?	·	-9	?
O=C(CCSCc1cnn(-c2ccccc2)c1-n1cccc1)NCc1ccccc1F	·	·	·	·	-32	·
O=C(C[C@H]1CC[C@H](NC(=O)C2CCOCC2)[C@@H](CO)O1)NCc1ccncc1	·	·	·	·	-33	·
C[C@@H]1COC(=O)[C@H](NC(=O)OCC2c3ccccc3-c3ccccc32)C/C=C\C[C@@H](CC(=O)N[C@H](CO)Cc2ccccc2)C(=O)N1	·	·	·	·	-23	?
SMILES	Shiga inhibitor	Pf growth 48h	Pf growth 96h	Cycloheximide cs	HCMV antiviral	HCV inh
O=C(NCc1cccs1)C1CC(=O)N(c2ccc(Cl)cc2)C1 (stereo not drawn)	23	20%	28%	21	69	2%
Cc1oc2c(c1C(=O)c1ccccc1)C(=O)C(=O)c1ccccc1-2	-5	9.3µM*	13µM*	11	-103*	10µM*
COc1ccccc1NS(=O)(=O)c1cc([N+](=O)[O-])ccc1N/N=C/c1c(C)[nH]c2ccccc12	-20	10µM*	·	-5	17	?
COc1cc(OC)c(NC(=O)COCc2cc(-c3cccs3)on2)cc1Cl	·	·	·	·	3	·
Cc1cccc(C)c1OCCSc1nc2ccccc2n1CC(=O)O	·	30%	12µM*	-1	27	14%
O=C(Nc1ccc(Cl)cc1)c1ccc2ncsc2c1	123*	200%	253%	46*	·	-28%
Cc1ccc(-c2cc(N)nc(-c3ccccc3)c2)cc1	60*	-15%	-21%	28*	32	?
Oc1ccc(Cl)cc1C=Nc1ccccc1Br	-10	13%	0%	9	3	-4%
COc1ccccc1S(=O)(=O)N(C)C[C@H]1OCc2cnnn2CCCC(=O)N([C@@H](C)CO)C[C@@H]1C	·	·	·	·	18	·
COc1cc2c(cc1OC)CN(C(=O)CCNS(=O)(=O)c1ccc(Br)cc1)CC2	·	9.3µM*	?	·	-8	0%
O=S(=O)(c1ccc(-c2ccon2)s1)N1CCCC1	-12	-7%	19%	-3	-23	-7%
COC(=O)c1c(NC(=O)c2c(OC)cccc2OC)sc2c1C(C(=O)OC)CC2 (stereo not drawn)	4	?	15%	1	-65*	?
CC(Sc1nc(-c2ccccc2)cc(C(F)(F)F)n1)C(=O)O (stereo not drawn)	-15	14%	-7%	0	-39	14%
Cn1c(=O)c([N+](=O)[O-])c(NCC2CCCO2)c2ccccc21 (stereo not drawn)	-12	49%	88%	-1	15	0%
O=C(NC(=O)N1CCCCCC1)c1ccc(Cl)cc1	0	6%	?	-1	-7	5%
Cc1cc(SCc2ccccc2C)nc(=O)[nH]1	-4	15%	?	11	24	8%
FC(F)(F)c1cccc(CC2CN(Cc3ccccc3)Cc3ccccc3N2c2cc(Cl)cc(Cl)c2)c1 (stereo not drawn)	·	·	·	·	-98*	·
O=C(c1ccc(S(=O)(=O)c2ccc(Cl)cc2)cc1)N1CCOCC1	16	5%	?	-1	-20	14%
N/C(CN1CCCC1=O)=N\OC(=O)c1ccccc1Cl	16	60%	?	26*	42	2%
CCc1nc(Nc2ccc3c(c2)OCCO3)c2oc3ccccc3c2n1	6	·	-11%	17*	-16	?
CN(C)c1cccc(C(=O)OCC(=O)Nc2nccs2)c1	101*	27%	54%	30*	-27	11%
CN1/C(=C/C(=S)NC(=O)C2(C)CC2(Cl)Cl)C(C)(C)c2ccccc21 (stereo not drawn)	27	?	?	18	-69*	?
Cc1ccc(-n2nc3c(=O)n(CC(=O)NCCC4=CCCCC4)nc(C)c3c2C)cc1	-3	-10%	-18%	1	?	-20%
Cc1ccc2[nH]c(O)c(N=Nc3ccccc3C)c2c1	28	-1%	23%	-2	56	3%
Cc1ccc2c(c1)C(c1ccc(F)cc1)N(C(=O)c1ccc(OC(C)C)cc1)CC(=O)N2 (stereo not drawn)	·	·	·	·	21	·
